The source of these data is the emibetuzumab library of Makowski et al. (2022).

The labels stand for the following.
B1: VH:VL chains; a variant is named by its letters at X, in order (parent)
chain 1: QVQLVQSGAEVKKPGASVKVSCKASGYTFTDYXMHWVRQAPGQGLEWMGXVNPNXXXTTYNQKFEGRVTMTTDTSTSTAYMELRSLRSDDTAVYYCARXNXLDXWGQGTTVTVSS
chain 2: DIQMTQSPSSLSASVGDRVTITCSVSSSVSSIYLHWYQQKPGKAPKLLIYSTSNLASGVPSRFSGSGSGTDFTLTISSLQPEDFATYYCQVYSGYPLTFGGGTKVEIK

This is one part of the list. How many sequences the whole screen found active is unknown.

Variants of B1 are the subject of the assay. The assay is described as follows: yeast display scFab, FACS + sequencing. As to conditions: with MET. The essentials: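 Two magnetic rounds on Protein A beads coated with HGFR-Fc, followed by FACS, were used to enrich a yeast surface scFab library mutated in the heavy-chain CDRs. FACS gated the top 50% antigen-positive cells after 3 h labelling at room temperature with 1 nM HGFR-Fc and anti-Myc in PBSB plus 1% milk. Binding to the antigen was scored positive when a sequence occurred in both antigen-positive samples from deep sequencing and negative when it occurred only in the input.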
Turning to VEEEGDVY, the antigen binding call is “no binding”.
In the case of AKTRDDVA, the antigen binding call is “no binding”.
On to YRTRGAGV, for which the antigen binding call is listed as “binds”.
With DRGGDAVV the entry was “no binding”; with YGTRSYGV, “no binding”; with YTTRGDGV, “no binding”.
Consider YRTRSAVV, for which the antigen binding call was “binds”.
Take YRTRSAGV: the antigen binding call is reported as “binds”.
As for YRTGAAGV, the antigen binding call was “binds”.
With DTGTGSGA, the antigen binding call is “no binding”.
In the case of VEGTGAGD it was “no binding”; in that of DGGKNAVV, “no binding”; in that of DAGKGAVV, “no binding”.
Turning to YAGKNAVV, the antigen binding call was “binds”.
With YTKRSAVV, the antigen binding call is recorded as “no binding”.
As to YTGTSAVV, the antigen binding call was “no binding”.
Take YRKGGAVV: the antigen binding call is “binds”.
YRKGAAVV: the antigen binding call is listed as “binds”.
Turning to YRARSSVV, the antigen binding call is recorded as “binds”.
Turning to YRARSAVV, the antigen binding call is “binds”.
Turning to SEARSAVV, the antigen binding call was “no binding”.
For VTTKSDGY, the antigen binding call is on record as “no binding”.
As for YATGDDGV, the antigen binding call is reported as “no binding”.
For SEGGTDVV, the antigen binding call is given as “no binding”.
On to VTGGDSGD, for which the antigen binding call is listed as “no binding”.
Regarding VRTEDSLD, the antigen binding call is given as “binds”.
In the case of VRTEDSLV it was “no binding”; in that of VAGGDALD, “no binding”.
Consider VRTAASGD, for which the antigen binding call was “no binding”.
As for VRTEDALV, the antigen binding call was “binds”.
In the case of VRTEDSGD, the antigen binding call is recorded as “binds”.
For VRTEDALD, the antigen binding call is reported as “binds”.
Regarding VRTEDDVD, the antigen binding call is reported as “no binding”.
In the case of VTTEASLD it was “no binding”; in that of VRTEDDLV, “no binding”.
Consider DGGGNDLA chain 1 R87K, for which the antigen binding call is “no binding”.
With VAGTGFWV, the antigen binding call is on record as “no binding”.
As for AGETGFSA, the antigen binding call is recorded as “no binding”.
Regarding VRTRSSLD, the antigen binding call is on record as “binds”.
Turning to YRAGGALS, the antigen binding call is on record as “binds”.
On to YRARGALS, for which the antigen binding call is listed as “binds”.
In the case of YKARGALS it was “binds”.
As to YRAKGALS, the antigen binding call is reported as “binds”.
With DAARGDAV, the antigen binding call is recorded as “no binding”.
As for VEKKDYSA, the antigen binding call is listed as “no binding”.
In the case of DEGGTAVA, the antigen binding call is on record as “no binding”.
With DAGGAAVS, the antigen binding call is recorded as “no binding”.
As for YRAKGALF, the antigen binding call is recorded as “binds”.
In the case of YRAKGAGS, the antigen binding call is reported as “binds”.
With DAGKGALF, the antigen binding call is “no binding”.
In the case of FRAGGALS it was “binds”.
Regarding YRAAGAGS, the antigen binding call was “binds”.
On to FTTRSALS, for which the antigen binding call was “no binding”.
As for YTGEADAS, the antigen binding call is reported as “no binding”.
Regarding SAERSAAF, the antigen binding call is “no binding”.
In the case of DAGGASSA, the antigen binding call was “no binding”.
SEEEGSGV: the antigen binding call is given as “no binding”.
Take YRERGALS: the antigen binding call is reported as “binds”.
With YRGGGYLV the entry was “binds”; with YRGGDYSV, “no binding”.
Consider YEGGGDLV, for which the antigen binding call is recorded as “no binding”.
In the case of YRGGDYLV, the antigen binding call is reported as “binds”.
Take YRGGDDLV: the antigen binding call is “no binding”.
Take YTTGGYLV: the antigen binding call is “no binding”.
DETEGDVF: the antigen binding call is listed as “no binding”.
In the case of VKGEGDVY it was “no binding”.
For the variant VEERDDWF, the antigen binding call is “no binding”.
With SRGKGALD, the antigen binding call is “binds”.
Take SETGAALD: the antigen binding call is given as “no binding”.
Take SEARSSLA: the antigen binding call is listed as “no binding”.
In the case of SAGGGAGD it was “no binding”; in that of SEARSDLA, “no binding”; in that of SRGGDDVA, “no binding”.
In the case of SRGGGALD it was “binds”; in that of SRGKGDAD, “no binding”.
In the case of SRGGSALA, the antigen binding call is recorded as “binds”.
Regarding SRGGAAWA, the antigen binding call is on record as “no binding”.
For SEARSALA, the antigen binding call is given as “binds”.
For DGGRGDGA, the antigen binding call is “no binding”.
With AKTGNDVA, the antigen binding call is listed as “no binding”.
With DTTGSALD the entry was “no binding”; with DRAGDSLD, “no binding”; with DRREDALD, “binds”.
In the case of YRAEGALD it was “binds”; in that of DRAGDALD, “binds”; in that of YRAGDALD, “binds”.
As to DAGAADVV, the antigen binding call is “no binding”.
As to DRGGDDVD, the antigen binding call is reported as “no binding”.
For the variant VRRRGAAD, the antigen binding call is “binds”.
For the variant ARRTDVAD, the antigen binding call is listed as “binds”.
Consider AARADSAD, for which the antigen binding call is “no binding”.
In the case of AREGDAGD it was “no binding”; in that of VGGGGAAD, “no binding”; in that of YRRRGVAD, “binds”.
For the variant YATAADAD, the antigen binding call is given as “no binding”.
As for YRAGGDAD, the antigen binding call is reported as “binds”.
With YTGGNDAD the entry was “no binding”; with FERRAFGY, “no binding”.
For YRRRGAAD, the antigen binding call is listed as “binds”.
Take YRRRGDAD: the antigen binding call is reported as “binds”.
On to YRRKGDAD, for which the antigen binding call is “no binding”.
For YRRGGAAD, the antigen binding call is reported as “binds”.
With AAARNFLF chain 1 V68I, the antigen binding call was “no binding”.
In the case of SEARSSAS, the antigen binding call was “no binding”.
With DEGGTDSF, the antigen binding call is recorded as “no binding”.
